IMPase Li inh = qHTS Assay for Identifying the Cell-Membrane Permeable IMPase Inhibitors: Potentiation with Lithium; hit rate 0.35% among 210,000; CHO-M1 cells, IP1 TR-FRET (IP-One), carbachol + lithium; AID 1457, 2008; Potency, µM (doses to about 59.4 µM), inactives show at the top dose activity, negative = IMPase inhibition, most hits filed as inhibitors;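 note: IP1 builds up when IMPase is blocked and the TR-FRET signal falls; plate controls were basal vehicle for no effect and high inhibitor control for full effect; nearly all actives have a fitted effect of over 50% in size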
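Concentration–response in CHO-M1 cells, lithium-potentiated; 30 min at 37C. IP1 detected by competitive TR-FRET after 10 min lysis at RT. Hill-fitted AC50.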
Sfp inh = qHTS Assay for Inhibitors of Bacillus subtilis Sfp phosphopantetheinyl transferase (PPTase) | AID 1490, 2009 | Biochemical Sfp PPTase activity, qHTS | Potency, µM, for inactives: largest response in the series, negative = inhibition, actives largely listed as inhibitors | 4'-phosphopantetheinyl transferase ffp (Bacillus subtilis), Q9F4F7 | hit rate 3.5% among 310,000;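 note: the enzyme is Sfp with the accession as filed and its product quenches rhodamine fluorescence; 0% = enzyme reaction without inhibitor and -100% = no enzyme wells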
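With Hepes-Na pH 7.6 buffer containing 10 mM MgCl2, Sfp (15 nM) modified BHQ-2-YbbR (12.5 uM) using rhodamine-CoA (5 uM). Two reads 30 minutes apart at 525/598 nm yielded each well's rate.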
Epigenetic reg = Quantitative High-Throughput Screen for Regulators of Epigenetic Control; murine LDR cells, GFP reporter derepression, 30 h; AID 1865, 2009; hit rate 0.2% among 280,000; Potency, µM (highest dose often 53.9 µM), for the others: at the highest dose GFP activation, most hits filed as activators; note: % of control where 0% means no effect; nearly all actives have a fitted effect of over 60% in size
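GFP-positive cell count by laser-scanning cytometry (objects 20–120 um) after 30 h, 37 C compound exposure of murine LDR cells; reporter is CMV-GFP integrated at a silenced locus, inducible by HDAC or DNMT inhibitors.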
NPSR antagonist = qHTS Assay for Antagonists of the Neuropeptide S Receptor: cAMP Signal Transduction; Q6W5P4; CHO-NPSR cells, cAMP TR-FRET, antagonist mode; Potency, µM (doses to about 38.3 µM), without a hit: at the highest dose activity change, negative = inhibition, hits mostly inhibitors; hit rate 1% among 220,000; note: % is set by controls: 0 for no effect and ±100 for the full control effect; nearly all actives have a fitted effect of over 50% in size
Target sequence (Q6W5P4 whole entry, looked up): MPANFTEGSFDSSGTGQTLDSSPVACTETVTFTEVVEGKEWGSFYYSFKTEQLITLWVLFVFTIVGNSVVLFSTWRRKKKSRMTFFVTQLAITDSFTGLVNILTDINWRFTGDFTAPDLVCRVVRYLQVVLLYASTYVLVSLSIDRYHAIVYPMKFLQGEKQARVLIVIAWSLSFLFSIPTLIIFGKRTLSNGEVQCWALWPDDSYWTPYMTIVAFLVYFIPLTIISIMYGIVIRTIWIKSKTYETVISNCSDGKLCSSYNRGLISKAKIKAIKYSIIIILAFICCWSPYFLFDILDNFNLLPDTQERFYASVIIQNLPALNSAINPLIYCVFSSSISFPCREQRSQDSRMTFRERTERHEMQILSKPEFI
KAT2A inh = qHTS Assay for Inhibitors of GCN5L2; hit rate 0.21% among 390,000; GCN5L2 HAT assay, ThioGlo1 CoA-SH fluorescence; Histone acetyltransferase KAT2A (Homo sapiens), Q92830; Potency, µM (highest dose often 58.9 µM), for inactives: at the highest dose activity change, negative = inhibition, hits mostly inhibitors; note: % is set by controls: 0 for no effect and ±100 for the full control effect
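Titration-based screen in which CoA formation is detected via maleimide probe ThioGlo1 (50uM) turning fluorescent on thiol reaction; substrates H3(1-25) 75uM and acetyl-CoA 70uM, GCN5L2 20nM, 20 min incubation at room temperature.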
KDM4E inh = qHTS Assay for Inhibitors of Human Jumonji Domain Containing 2E (JMJD2E); JMJD2E catalytic domain, FDH-coupled NADH fluorescence (FDH is formaldehyde dehydrogenase); hit rate 1.6% among 230,000; Potency, µM (doses to about 57.1 µM), without a hit: top-dose activity change, negative = inhibition, hits mostly inhibitors; active = well fitted inhibition curve with a large enough effect, not every such curve was filed as active; inconclusive = small, poorly fitted or top-dose-only effect, or another doubt; inactive = no such curve, though single readings can be large or run the other way;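 note: 0% = wells with enzyme and -100% = buffer wells without enzyme; nearly all actives have a fitted effect of over 50% in size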
Target sequence (B2RXH2 1-337 limits assumed): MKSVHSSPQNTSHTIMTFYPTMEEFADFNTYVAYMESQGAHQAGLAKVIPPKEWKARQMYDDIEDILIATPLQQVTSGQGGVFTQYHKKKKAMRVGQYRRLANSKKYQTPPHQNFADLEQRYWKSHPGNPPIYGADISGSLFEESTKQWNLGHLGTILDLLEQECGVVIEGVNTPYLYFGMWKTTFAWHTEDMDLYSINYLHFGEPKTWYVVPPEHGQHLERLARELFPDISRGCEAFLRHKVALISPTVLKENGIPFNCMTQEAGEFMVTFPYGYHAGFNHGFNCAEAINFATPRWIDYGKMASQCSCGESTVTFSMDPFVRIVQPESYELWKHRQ
* marks the source's active call; other numbers are inactive results; [ ] = dose if it differs, or a comment. An excerpt weighted towards active compounds, which were near 3.6% of everything screened. Unless noted, calls come from the whole dose curve; as a rule, active = well fitted curve in the direction sought with a large enough effect; inconclusive = small, poorly fitted or top-dose-only effect, or another doubt; inactive = no such curve, though single readings can be large; an effect the other way counts as inactive or inconclusive. Potency is the fitted concentration of half-maximal effect.

How did NC(=O)c1ccsc1NC(=O)C1CCCN1S(=O)(=O)c1ccc(Cl)cc1 (stereo unspecified) do in these assays?
IMPase Li inh: 13%[38.3 µM]; Sfp inh: -7%; Epigenetic reg: -2%; NPSR antagonist: -21%[46.1 µM]; KAT2A inh: -5%; KDM4E inh: -1%

How did CCN1CCN(CC(=O)N/N=C/c2cc(Br)cs2)CC1 do in these assays?
Sfp inh: 79µM*; KAT2A inh: -1%

What do the screens show for `C=CCc1c(C)nc(C)nc1N/N=C/c1ccccc1O`?
IMPase Li inh: -3%; Sfp inh: -25%; Epigenetic reg: -2%; NPSR antagonist: -1%[46.1 µM]; KAT2A inh: 1%; KDM4E inh: 3.2µM*

How did COc1ccc(C(=O)N2CCC[C@@]3(CCN(c4ccccc4)C3)C2)cc1 do in these assays?
IMPase Li inh: -5%; Sfp inh: -12%; KAT2A inh: 2%

How did Cc1cnc(NC(=O)CSc2ccccc2)s1 do in these assays?
IMPase Li inh: 30%[38.3 µM]; Sfp inh: -13%; Epigenetic reg: 1%; NPSR antagonist: -4%[46.1 µM]; KAT2A inh: 1%; KDM4E inh: -1%

How did CC[C@]1(O)C[C@@H]2CN(CCc3c([nH]c4ccccc34)[C@@](C(=O)OC)(c3cc4c(cc3OC)N(C)C3[C@]45CCN4CC=C[C@](CC)(C45)[C@@H](OC(C)=O)[C@]3(O)C(=O)OC)C2)C1 (stereo partly specified) do in these assays?
IMPase Li inh: -17%; Sfp inh: 17%; Epigenetic reg: 2%; KAT2A inh: -16%

Results for COc1ccccc1[C@@H]1C(c2cccc(Cl)c2)=NN(c2ccccc2)[C@H]1C(=O)N1CCOC1=O ?
IMPase Li inh: -5%; Sfp inh: 6%; Epigenetic reg: -2%; NPSR antagonist: -18%; KAT2A inh: 20µM*; KDM4E inh: inconclusive

What do the screens show for `CCCCNC(=S)N1CCN(C)CC1`?
IMPase Li inh: -9%; Sfp inh: 10µM*; Epigenetic reg: -3%; NPSR antagonist: 16%; KAT2A inh: -6%; KDM4E inh: 8.9µM*

What do the screens show for `COc1ccc(Nc2nc(-c3c(C)nc4ncccn34)cs2)cc1`?
IMPase Li inh: 22%; Sfp inh: 18µM*; Epigenetic reg: -3%; NPSR antagonist: -8%; KAT2A inh: -3%; KDM4E inh: -9%

What do the screens show for `CCOC(=O)c1sc(NC(=O)CC)nc1C`?
IMPase Li inh: 7%; Sfp inh: 14%; Epigenetic reg: 0%; NPSR antagonist: 4%; KAT2A inh: -4%; KDM4E inh: 7%

Results for CCOC(=O)c1c(C)n(C)c2ccc(O)c(CN3CCN(C)CC3)c12 ?
IMPase Li inh: 18%[38.3 µM]; Sfp inh: 13%; Epigenetic reg: -3%; NPSR antagonist: -4%[46.1 µM]; KAT2A inh: -11%; KDM4E inh: -11%

Results for COc1ccc(C(=O)Nc2nnc(S(=O)(=O)N(C)c3ccc(Cl)cc3)s2)cc1OC ?
Epigenetic reg: 0%; KAT2A inh: -11%

Results for Cc1ccccc1CN1C[C@@H]2C[C@@H](c3cnc(N4CCOCC4)s3)N3CCC[C@@]23C1=O ?
IMPase Li inh: 17%; Sfp inh: 50µM*; Epigenetic reg: 8%; NPSR antagonist: -10%; KAT2A inh: -2%; KDM4E inh: -25%

Results for COc1ccc(CCNc2nc(C)nc3c2oc2ccccc23)cc1OC ?
IMPase Li inh: 51%[38.3 µM]; Sfp inh: 28µM*; Epigenetic reg: 0%; NPSR antagonist: -29%[46.1 µM]; KAT2A inh: -14%; KDM4E inh: 0%

How did N#CC(C#N)=C1c2cc(S(N)(=O)=O)ccc2-c2ccc(S(N)(=O)=O)cc21 do in these assays?
IMPase Li inh: 12%; Sfp inh: 40µM*; Epigenetic reg: 0%; NPSR antagonist: -37%; KAT2A inh: -3%; KDM4E inh: -1%

What do the screens show for `COc1ccc2c(c1)C(=O)[C@@H](OC(=O)Nc1ccc(C)c(Br)c1)[C@H](c1ccc(OC)c(Br)c1)O2`?
IMPase Li inh: 5%; Sfp inh: -6%; Epigenetic reg: -1%; KDM4E inh: inconclusive

How did CCOc1ccc(OCC)c(Nc2nc3ccc(Cl)cc3n3cnnc23)c1 do in these assays?
Epigenetic reg: 22µM*; KAT2A inh: -1%

How did CCc1ccc(S(=O)(=O)c2nnn3c2nc(NCCC(C)C)c2cc(Cl)ccc23)cc1 do in these assays?
Epigenetic reg: 2%; KAT2A inh: -6%

Results for Cc1cc(C)cc(NC(=O)C2CCN(c3cc(C)nc4c(-c5ccc(Cl)cc5)c(C)nn34)CC2)c1 ?
Epigenetic reg: -1%; KAT2A inh: 2%

What do the screens show for `COCCn1c(=O)c(-c2cn(C)c3ccccc23)nc2cnc(N3CCNCC3)nc21`?
IMPase Li inh: 13%; Sfp inh: 4%; KAT2A inh: inconclusive

How did COC(=O)c1cccc(NC(=S)Nc2cc(Cl)ccc2OC)c1 do in these assays?
IMPase Li inh: 5%; Sfp inh: 20µM*; Epigenetic reg: 2%; NPSR antagonist: 21%; KAT2A inh: -12%; KDM4E inh: -1%

What do the screens show for `CCc1ccc(/C=C/C(=O)C2C(=O)c3ccccc3C2=O)cc1`?
IMPase Li inh: -7%[38.3 µM]; Sfp inh: 79µM*; Epigenetic reg: -3%; NPSR antagonist: -2%[46.1 µM]; KAT2A inh: inconclusive; KDM4E inh: inconclusive

What do the screens show for `CCOC(=O)c1cc(-c2cc3ccccc3o2)nc2c1c(=O)[nH]c(=O)n2CCOC`?
IMPase Li inh: 10µM*; Sfp inh: 1%; Epigenetic reg: 2%; NPSR antagonist: inconclusive; KAT2A inh: -7%; KDM4E inh: inconclusive

What do the screens show for `COc1ccc(C(=O)/C=C2/C(=O)Nc3ccccc32)cc1`?
Sfp inh: -1%; KAT2A inh: -3%

How did Nc1c(C(=O)Nc2ccccc2)sc2ncc([N+](=O)[O-])cc12 do in these assays?
Sfp inh: 19%; Epigenetic reg: 16%; NPSR antagonist: -10%; KAT2A inh: -1%; KDM4E inh: 1%

What do the screens show for `Cc1nn(-c2ccccc2)c(C)c1/C=N/N1CCN(c2ccccn2)CC1`?
IMPase Li inh: -4%; Sfp inh: 79µM*; Epigenetic reg: -4%; NPSR antagonist: -15%; KAT2A inh: -10%; KDM4E inh: -2%

Screening data (PubChem)
